PubChem BioAssay
Several values for one entry are separate records, joined by “and”; a condition that tells them apart may be missing. Equal values may be shown once. Inconclusive results are not listed. For part of these data: Entries with a potency or affinity are not part of this list. Activity calls are given as the source filed them. Unless noted, how the calls were made is not given here.

Legend:
[1] = molecular target: 6-phosphogluconate dehydrogenase, decarboxylating (Homo sapiens) (UniProt P52209); assay: inhibition of human phosphogluconate dehydrogenase – biochemical, recombinant enzyme, NADPH absorbance, primary screen (AID 1159550;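 active means at least 20% inhibition of 6-phosphogluconate dehydrogenase activity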); details: recombinant 6PGD, NADPH absorbance 341 nm; at 10 µM; stronger effect = higher value
[2] = system: Aerobactin synthetase IucA (Klebsiella pneumoniae hvKP1); assay: IucA enzyme inhibition, primary screen, biochemical, Spectrum library (AID 1346200); details: malachite green pyrophosphate, A620, at 8 µM, stronger effect = lower value;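 further: 100% = wells without compound and 0% = wells lacking enzyme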
[3] = P. berghei load reduction in hepatocytes – cell-based, HepG2, luciferase luminescence, HepG2 viability, primary screen (AID 624349; in the data active means parasite load remaining mostly below about 12%, no sharp cut-off; inactive means mostly above about 10%;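 further: 100% = mean of DMSO negative control wells on the same plate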); details: P. berghei liver stage in HepG2, luciferase luminescence, concentration not given here; parasite load remaining: stronger effect = lower value; viability: measured here: HepG2 viability without parasites
[4] = EMT-state selective cytotoxicity in co-culture – imaging, PC-3E GFP, TEM4-18 mCherry, primary screen (AID 1345086;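 active means compounds killing one labelled cell type while sparing the other, by normalised counts and ratio limits, not self-fluorescent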;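 on all read-outs here: cells exposed to compound for 72 h before imaging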;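 on red/green cell ratio (normalised): normalised mesenchymal count divided by normalised epithelial count so high means epithelial killing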); details: PC-3E GFP / TEM4-18 mCherry co-culture, imaging cell counts, at 1 µM; for red/green cell ratio (normalised): actives lie on both sides
[5] = molecular target: Mitogen-activated protein kinase 7 (Homo sapiens) (UniProt Q13164); assay: Gal4-ERK5 driven luciferase induction – cell-based, HTS, primary screen (AID 1508626;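 active means luciferase signal above three times the same-plate solvent-only control wells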;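 further: luciferase driven by Gal4-ERK5 fusion binding five Gal4 sites before minimal TATA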); details: HeLa Gal4-ERK5 transactivation, 18 h, at 5 µM, stronger effect = higher value
[6] = blockers of polyQ-driven CASP3 activation – cell-based (AID 1583); details: polyglutamine-induced caspase-3 activation, cell assay; stronger effect = higher value;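 tested at 10 µM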
[7] = yeast 75Q aggregation reduction – 75Q-TubU reporter (AID 1593); details: Yeast 75Q polyglutamine aggregation reporter
[8] = restoration of touch response, mutant HTT neurons – whole organism, C. elegans mechanosensory neurons, N-terminal huntingtin (AID 1599); details: C. elegans polyQ-huntingtin mechanosensory neurons, stronger effect = higher value
[9] = blockers of cytochrome c efflux from mitochondria – biochemical, purified mitochondria (AID 1603); details: stronger effect = lower value;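 further: mouse liver mitochondria challenged with calcium chloride; signal normalized to the plate average as 100%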
[10] = polyglutamine aggregate formation blockers (AID 1604); details: polyglutamine-induced protein aggregation inhibition assay; stronger effect = higher value; tested at 2.5 µM
[11] = glutamate transport activators, MN-1 cells, MN-1 cell line (AID 1612); details: MN-1 motor neuron cells, stronger effect = higher value;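 further: tested at 1 µM final; 0% = mean of DMSO vehicle wells on each plate; positive means more glutamate uptake than control and negative means less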
[12] = GFP-Q80 aggregate reduction, neuronal-like cells, cell-based, NGF-treated PC12, GFPQ80 (AID 1614); details: PC12 NGF-treated GFP-polyQ80 inclusion reduction;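 further: lower means fewer inclusions and 0 means no inclusions at all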
[13] = 75Q-TubH aggregate inhibition, S. cerevisiae, yeast (AID 1616); details: S. cerevisiae 75Q-TubH polyglutamine aggregation suppression; stronger effect = higher value
[14] = compounds altering circadian rhythm period length – cell-based, LOPAC library, luminescence reporter (AID 2774); details: circadian reporter cells, at 7 µM, actives lie on both sides;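 further: values are relative to mean of DMSO wells on each plate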
[15] = system: Hepatitis C virus NS3 helicase; assay: blockers of NS3h binding to ssDNA – biochemical, fluorescence polarization, LOPAC1280 library, primary screen (AID 687035; in the data active means inhibition above about 37%); details: Purified HCV NS3 helicase, Cy5-dT15 ssDNA binding fluorescence polarization; stronger effect = higher value; concentration not given here
[16] = compounds altering Cy5-DNA-NS3h complex signal – biochemical, LOPAC1280, artefact control for HCV NS3 helicase inhibitor project (AID 687037); details: Cy5-DNA-NS3h complex fluorescence interference counterscreen
[17] = system: Aerobactin synthetase IucA (Klebsiella pneumoniae); assay: inhibition of K. pneumoniae IucA enzyme – biochemical, Tocris library, absorbance (AID 1345561); details: purified IucA enzyme assay, absorbance (OD) read-out; stronger effect = lower value;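 tested at 8 µM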;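 further: 100% = enzyme without compound and 0% = no enzyme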
[18] = system: Aerobactin synthetase IucA (Klebsiella pneumoniae, hypervirulent); assay: biochemical IucA inhibition screen of LOPAC library by absorbance (AID 1346212); details: IucA enzyme assay, absorbance (OD) readout; stronger effect = lower value;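 tested at 8 µM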;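 further: 100% = no compound wells and 0% = no enzyme wells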
[19] = viability loss with induced miR-34 in A549 – imaging, A549 dox-inducible miR-34, nuclei and caspase counts, primary screen (AID 1347080;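 active means compounds whose cell count with miR-34 switched on is under 0.7 times the count with it off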); details: A549 miR-34 inducible, Hoechst nuclei count, 48 h
[20] = blockers of cellular phospholipid synthesis – cell-based, LOPAC library, screen 4, primary screen (AID 1347384); details: animal cells, phospholipid biosynthesis inhibition screen; at 10 µM
[21] = galactose survival enhancers in mitochondrial complex I cybrids – cell-based, galactose medium, ATP luminescence, primary screen (AID 1645843;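 active means z-score of at least 1.8 in each of two replicates, scored against plate mean and spread of sample wells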;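 further: positive z means more ATP and so rescue of galactose-driven cybrid death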); details: complex I mutant cybrid cells, 72 h, stronger effect = higher value
[22] = molecular target: NAD(+) hydrolase SARM1 (Homo sapiens) (UniProt Q6SZW1); assay: blocking NAD cleavage by SARM1 SAM-TIR – cell lysate, NAD-Glo luminescence (AID 1508614;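 active means compound whose remaining NAD level is above about 45 nM, limit read from the data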); details: SAM-TIR HEK293T lysate NADase, at 1 µM, stronger effect = higher value
[23] = molecular target: ATP-dependent translocase ABCB1 (Homo sapiens) (UniProt P08183); assay: P-glycoprotein substrate transport blockade – cell-based (AID 377; in the data active means fluorescence slope change above about 50%); details: MDR1-expressing cells, fluorescent substrate accumulation slope; stronger effect = higher value; concentration not given here
[24] = compounds altering viability of human ES cells (AID 493140); details: human embryonic stem cell survival screen; stronger effect = higher value;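 further: cells exposed to compounds for four days before counting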
[25] = measured here: epithelial PC-3E GFP cell survival
[26] = measured here: mesenchymal TEM4-18 mCherry cell survival
[27] = measured here: relative caspase fold change +Dox/-Dox
[28] = measured here: total cells with miR-34 induction, stronger effect = lower value
[29] = measured here: total cells without miR-34 induction

Chain of NAD(+) hydrolase SARM1 (Homo sapiens) (Q6SZW1 whole entry, looked up): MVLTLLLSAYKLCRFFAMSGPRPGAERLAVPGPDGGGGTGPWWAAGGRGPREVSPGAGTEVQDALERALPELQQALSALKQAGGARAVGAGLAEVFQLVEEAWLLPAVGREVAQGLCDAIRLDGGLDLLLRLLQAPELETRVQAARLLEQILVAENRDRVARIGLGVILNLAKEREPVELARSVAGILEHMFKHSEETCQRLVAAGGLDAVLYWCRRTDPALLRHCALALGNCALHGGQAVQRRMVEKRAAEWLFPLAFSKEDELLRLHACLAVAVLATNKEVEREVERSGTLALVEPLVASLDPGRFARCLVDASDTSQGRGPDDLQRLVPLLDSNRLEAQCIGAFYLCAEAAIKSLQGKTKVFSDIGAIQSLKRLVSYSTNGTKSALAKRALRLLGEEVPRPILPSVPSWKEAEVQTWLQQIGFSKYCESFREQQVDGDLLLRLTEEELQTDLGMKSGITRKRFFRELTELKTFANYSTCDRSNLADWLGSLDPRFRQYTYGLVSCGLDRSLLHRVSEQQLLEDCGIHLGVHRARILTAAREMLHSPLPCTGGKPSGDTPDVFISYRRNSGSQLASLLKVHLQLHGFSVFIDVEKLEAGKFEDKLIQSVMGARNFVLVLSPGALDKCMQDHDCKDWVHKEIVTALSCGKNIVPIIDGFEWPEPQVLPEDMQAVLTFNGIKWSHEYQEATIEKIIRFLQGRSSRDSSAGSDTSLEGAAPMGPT
Chain of Mitogen-activated protein kinase 7 (Homo sapiens) (Q13164 whole entry, looked up, the tested form may be a part): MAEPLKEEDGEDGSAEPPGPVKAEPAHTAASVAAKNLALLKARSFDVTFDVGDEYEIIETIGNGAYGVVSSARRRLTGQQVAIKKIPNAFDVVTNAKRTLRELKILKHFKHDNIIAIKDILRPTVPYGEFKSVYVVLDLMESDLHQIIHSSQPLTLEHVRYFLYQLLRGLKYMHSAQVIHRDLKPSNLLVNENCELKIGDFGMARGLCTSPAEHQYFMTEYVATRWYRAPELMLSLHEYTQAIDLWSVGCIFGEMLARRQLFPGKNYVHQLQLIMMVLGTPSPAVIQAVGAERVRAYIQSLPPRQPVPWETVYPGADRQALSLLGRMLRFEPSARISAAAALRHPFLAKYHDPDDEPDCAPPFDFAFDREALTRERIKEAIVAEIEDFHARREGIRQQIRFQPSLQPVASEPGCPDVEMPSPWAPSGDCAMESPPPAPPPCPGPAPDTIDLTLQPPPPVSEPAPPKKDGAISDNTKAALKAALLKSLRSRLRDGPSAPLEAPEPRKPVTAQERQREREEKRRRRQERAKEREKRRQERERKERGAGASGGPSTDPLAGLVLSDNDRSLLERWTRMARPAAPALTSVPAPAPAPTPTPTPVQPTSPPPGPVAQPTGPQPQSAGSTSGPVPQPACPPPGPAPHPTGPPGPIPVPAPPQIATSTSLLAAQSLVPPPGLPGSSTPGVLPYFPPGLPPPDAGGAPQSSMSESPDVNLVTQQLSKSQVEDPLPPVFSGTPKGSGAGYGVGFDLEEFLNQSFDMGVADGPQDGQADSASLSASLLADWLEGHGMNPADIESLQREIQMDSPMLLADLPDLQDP
Chain of 6-phosphogluconate dehydrogenase, decarboxylating (Homo sapiens) (P52209 whole entry, looked up): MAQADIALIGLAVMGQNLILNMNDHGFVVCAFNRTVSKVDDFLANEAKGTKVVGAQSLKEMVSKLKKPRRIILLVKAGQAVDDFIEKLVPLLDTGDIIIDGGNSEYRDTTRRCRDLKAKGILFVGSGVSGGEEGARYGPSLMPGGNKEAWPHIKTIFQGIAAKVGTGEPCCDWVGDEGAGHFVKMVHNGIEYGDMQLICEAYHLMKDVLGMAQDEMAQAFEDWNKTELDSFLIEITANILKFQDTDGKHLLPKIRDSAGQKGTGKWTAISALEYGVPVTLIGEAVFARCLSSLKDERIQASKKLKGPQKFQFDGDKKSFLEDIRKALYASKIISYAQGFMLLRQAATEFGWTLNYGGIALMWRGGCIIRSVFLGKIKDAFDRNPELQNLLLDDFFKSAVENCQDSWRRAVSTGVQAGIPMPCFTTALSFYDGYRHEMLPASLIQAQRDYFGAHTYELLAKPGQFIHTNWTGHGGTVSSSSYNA
Chain of ATP-dependent translocase ABCB1 (Homo sapiens) (P08183 whole entry, looked up): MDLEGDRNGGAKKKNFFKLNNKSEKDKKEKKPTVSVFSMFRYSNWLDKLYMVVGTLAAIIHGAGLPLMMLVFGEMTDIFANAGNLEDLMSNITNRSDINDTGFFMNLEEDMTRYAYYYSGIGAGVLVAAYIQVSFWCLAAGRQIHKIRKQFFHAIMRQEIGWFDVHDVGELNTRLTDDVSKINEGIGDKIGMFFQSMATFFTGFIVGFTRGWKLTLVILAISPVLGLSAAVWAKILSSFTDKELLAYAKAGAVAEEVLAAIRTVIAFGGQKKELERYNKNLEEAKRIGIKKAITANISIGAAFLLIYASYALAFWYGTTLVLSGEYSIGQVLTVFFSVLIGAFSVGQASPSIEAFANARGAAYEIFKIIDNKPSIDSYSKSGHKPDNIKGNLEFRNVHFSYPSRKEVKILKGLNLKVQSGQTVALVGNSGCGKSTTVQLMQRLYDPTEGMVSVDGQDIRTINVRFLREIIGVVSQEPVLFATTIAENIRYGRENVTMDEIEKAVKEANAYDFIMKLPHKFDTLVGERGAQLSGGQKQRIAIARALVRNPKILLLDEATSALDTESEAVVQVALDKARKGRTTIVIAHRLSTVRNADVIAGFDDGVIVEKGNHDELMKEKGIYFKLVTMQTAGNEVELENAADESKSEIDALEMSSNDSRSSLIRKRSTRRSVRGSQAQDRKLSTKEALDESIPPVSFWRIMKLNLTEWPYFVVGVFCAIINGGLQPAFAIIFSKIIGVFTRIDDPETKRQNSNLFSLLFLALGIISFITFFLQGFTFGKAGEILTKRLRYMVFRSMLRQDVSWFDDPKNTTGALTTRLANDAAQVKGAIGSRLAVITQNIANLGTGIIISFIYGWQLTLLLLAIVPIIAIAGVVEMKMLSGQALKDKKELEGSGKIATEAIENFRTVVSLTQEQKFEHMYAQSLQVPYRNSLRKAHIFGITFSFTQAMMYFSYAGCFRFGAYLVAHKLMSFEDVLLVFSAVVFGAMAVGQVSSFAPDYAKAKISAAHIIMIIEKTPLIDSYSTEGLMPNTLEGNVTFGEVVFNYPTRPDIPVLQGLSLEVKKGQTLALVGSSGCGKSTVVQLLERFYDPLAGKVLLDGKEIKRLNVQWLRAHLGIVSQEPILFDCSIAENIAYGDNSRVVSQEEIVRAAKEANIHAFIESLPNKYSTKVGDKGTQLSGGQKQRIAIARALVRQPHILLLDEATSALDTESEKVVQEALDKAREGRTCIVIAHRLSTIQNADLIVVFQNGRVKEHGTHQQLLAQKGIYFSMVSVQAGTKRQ

SMILES: CC(C)N(C(=O)SCC(Cl)=C(Cl)Cl)C(C)C
- inhibition [1]: 4.75% (inactive)
- activity remaining [2]: 102% (inactive)

SMILES: OC[C@@H]1CCCN2CCCC[C@H]12
- parasite load remaining [3]: 133% (inactive)
- viability [3]: 91.1%
- inhibition [1]: -5.58% (inactive)
- red/green cell ratio (normalised) [4]: 0.92 (inactive)
- normalised cell number [4, 25]: 0.97
- normalised cell number [4, 26]: 0.89
- activity remaining [2]: 109% (inactive)
- luciferase signal [5]: 48 AU (inactive)

SMILES: NCC(N)C(=O)c1ccccc1 (stereo not drawn)
- inhibition [1]: -14.8% (inactive)
- activity remaining [2]: 109% (inactive)

SMILES: O=[N+]([O-])c1cc(O)c(O)c([N+](=O)[O-])c1
- inhibition [6]: -6.91%
- score [7]: 1.27
- rescue above control [8]: -7.14
- cytochrome c release ratio [9]: 0.96
- inhibition of aggregation [10]: 80.3%
- glutamate uptake change [11]: -10%
- inclusion score [12]: 2
- aggregation suppression score [13]: 1.02
- period change [14]: 0.035 h (inactive)
- inhibition [15]: 1% (inactive)
- fluorescence ratio (interference) [16]: 1 (inactive)
- inhibition [1]: -7.64% (inactive)
- remaining activity [17]: 95.2% (inactive)
- activity remaining [2]: 110% (inactive)
- remaining activity [18]: 97% (inactive)
- fold change ([19]; stronger effect = lower value): 1.02 (inactive) and 0.929 (inactive)
- fold change [19, 27]: 1.32 and 0.849
- cell count [19, 28]: 9880 and 8690
- cell count [19, 29]: 9680 and 9350
- outcome [20]: inactive
- z-score [21]: 0.815 (inactive) and 1.17 (inactive)

SMILES: CNc1ccccc1C(=O)O
- inhibition [1]: 18.3% (inactive)
- red/green cell ratio (normalised) [4]: 0.85 (inactive)
- normalised cell number [4, 25]: 1.13
- normalised cell number [4, 26]: 0.95
- luciferase signal [5]: 76 AU (inactive)

SMILES: COC1=CC23CCCN2CCc2cc4c(cc2C3C1O)OCO4 (stereo not drawn)
- inhibition [1]: -9.46% (inactive)
- activity remaining [2]: 108% (inactive)

SMILES: NC(=NCCC[C@H](N)C(=O)O)N[N+](=O)[O-]
- inhibition [6]: -12.4% and -12.2%
- score [7]: 0.79 and 1.25
- rescue above control [8]: -0.39 and 5.97
- cytochrome c release ratio [9]: 0.94 and 0.84
- inhibition of aggregation [10]: 34.7% and 12.9%
- glutamate uptake change [11]: 19.3% and -1.48%
- inclusion score [12]: 2
- aggregation suppression score [13]: 1.04 and 1.38
- period change [14]: 0.04 h (inactive)
- parasite load remaining [3]: 100% (inactive)
- viability [3]: 68.5%
- inhibition [15]: -2% (inactive)
- fluorescence ratio (interference) [16]: 1 (inactive)
- inhibition [1]: 3.83% (inactive)
- activity remaining [2]: 121% (inactive)
- remaining activity [18]: 115% (inactive)
- fold change ([19]; stronger effect = lower value): 1.02 (inactive)
- fold change [19, 27]: 0.79
- cell count [19, 28]: 10000
- cell count [19, 29]: 9830
- outcome [20]: inactive
- luciferase signal [5]: 44 AU (inactive)
- z-score [21]: 0.525 (inactive)

SMILES: C[C@@H]([C@H](O)c1ccccc1)N(C)C
- inhibition [6]: -9.65%
- score [7]: 1.49
- rescue above control [8]: -3.5
- cytochrome c release ratio [9]: 0.95
- inhibition of aggregation [10]: 81%
- glutamate uptake change [11]: 13.8%
- inclusion score [12]: 2
- aggregation suppression score [13]: 1.19
- inhibition [1]: 4.3% (inactive)
- red/green cell ratio (normalised) [4]: 0.91 (inactive)
- normalised cell number [4, 25]: 1.19
- normalised cell number [4, 26]: 1.09
- fold change ([19]; stronger effect = lower value): 0.94 (inactive)
- fold change [19, 27]: 0.912
- cell count [19, 28]: 8870
- cell count [19, 29]: 9440
- remaining NAD [22]: 10 nM (inactive)
- luciferase signal [5]: 108 AU (inactive)

SMILES: CC(C)(O)[C@@H]1[C@H]2OC(=O)[C@@H]1[C@]1(O)C[C@H]3O[C@]34C(=O)O[C@H]2[C@]14C
- inhibition [6]: -16.4%
- score [7]: 1.49
- rescue above control [8]: 8.41
- cytochrome c release ratio [9]: 0.87
- inhibition of aggregation [10]: 51%
- glutamate uptake change [11]: 14.8%
- inclusion score [12]: 2
- aggregation suppression score [13]: 1.53
- parasite load remaining [3]: 79% (inactive)
- viability [3]: 91.4%
- inhibition [1]: 6.64% (inactive)
- red/green cell ratio (normalised) [4]: 0.89 (inactive)
- normalised cell number [4, 25]: 1.1
- normalised cell number [4, 26]: 0.99
- activity remaining [2]: 107% (inactive)
- luciferase signal [5]: 84 AU (inactive)

SMILES: COc1ccc2c(c1OC)C(=O)O[C@@H]2[C@H]1c2cc3c(cc2CCN1C)OCO3
- fluorescence slope change [23]: 159% (active)
- survival [24]: 7.17 (inactive)
- parasite load remaining [3]: 124% (inactive) and 81.5% (inactive) and 40.1% (inactive)
- viability [3]: 101% and 75.4% and 98.1%
- inhibition [1]: 6.9% (inactive)
- red/green cell ratio (normalised) [4]: 1.06 (inactive)
- normalised cell number [4, 25]: 1.07
- normalised cell number [4, 26]: 1.13
- fold change ([19]; stronger effect = lower value): 0.884 (inactive)
- fold change ([19]; stronger effect = lower value, cell number ratio, induced over uninduced): 0.838 (inactive)
- fold change [19, 27]: 1.51 and 2.25
- cell count [19, 28]: 8490 and 11200
- cell count [19, 29]: 10100 and 12700
- remaining NAD [22]: 10 nM (inactive)
- luciferase signal [5]: 84 AU (inactive)

SMILES: CNC(=O)CSP(=S)(OC)OC
- inhibition [1]: -17.5% (inactive)
- activity remaining [2]: 98.2% (inactive)

SMILES: CCCCOC(=O)c1ccccc1C(=O)OCCCC
- parasite load remaining [3]: 68.9% (inactive)
- viability [3]: 91.7%
- inhibition [1]: 4.37% (inactive)
- red/green cell ratio (normalised) [4]: 1.22 (inactive)
- normalised cell number [4, 25]: 0.78
- normalised cell number [4, 26]: 0.95
- fold change ([19]; stronger effect = lower value): 0.891 (inactive)
- fold change [19, 27]: 1.43
- cell count [19, 28]: 10600
- cell count [19, 29]: 11900
- remaining NAD [22]: 10 nM (inactive)
- luciferase signal [5]: 76 AU (inactive)

SMILES: c1ccc2c(c1)[nH]c1cnccc12
- fluorescence slope change [23]: 73% (active)
- inhibition [1]: 1.67% (inactive)
- red/green cell ratio (normalised) [4]: 1 (inactive)
- normalised cell number [4, 25]: 0.91
- normalised cell number [4, 26]: 0.91
- activity remaining [2]: 105% (inactive)
- luciferase signal [5]: 44 AU (inactive)

SMILES: O=C(O)CF
- inhibition [1]: 10.5% (inactive)
- red/green cell ratio (normalised) ([4]; counts scaled to control wells, 1 = unselective): 0.92 (inactive)
- normalised cell number [4, 25]: 1.09
- normalised cell number [4, 26]: 1
- luciferase signal [5]: 80 AU (inactive)
